This note sets out measurements from ChEMBL document CHEMBL1157539, “Thousands of chemical starting points for antimalarial lead identification” (Nature, 2010).

What is called Inhibition is the percentage by which the read-out fell short of the control.

Type in all cases: functional
Assay [1] deals with Plasmodium falciparum. Nature of the assay: GSK_TCMDC: Inhibition of Plasmodium falciparum 3D7 in whole red blood cells, using parasite LDH activity as an index of growth. Test compounds present at 2uM.
The subject of assay [2] is Plasmodium falciparum. Nature of the assay: GSK_TCMDC: Inhibition of Plasmodium falciparum Dd2 in whole red blood cells, using parasite LDH activity as an index of growth. Test compounds present at 2uM.
The subject of assay [3] is HepG2. Nature of the assay: GSK_TCMDC: Percent inhibition of human HepG2 cell line. Test compounds present at 10uM.

For the molecule `Cc1ccc(Nc2nc(C)cc(NC3CCCC3)n2)cc1`, the Inhibition in assay [1] was 100%; in assay [2], 89%; in assay [3], 33%.

`CN(C1CCC(NC(=O)/C=C/c2ccccc2)CC1)C1CC2(CCN(C(=O)OC(C)(C)C)CC2)c2ccccc21` (stereo not given): the figures for the Inhibition in assay [1], in assay [2] and in assay [3] were 95%, 95% and 16%, respectively.

In the case of `O=C(NCc1ccccc1F)c1ccc(N2CCC(NCc3cccc(-n4cccn4)c3)CC2)cc1`, the Inhibition in assay [1] was determined as 89%; in assay [2], 3%; in assay [3] it was 9%.

Turning to `CSc1ccc(NC(=O)Nc2cc(C)nc3ccccc23)cc1Br`, the results for the Inhibition in assay [1], in assay [2] and in assay [3] were 100%, 66% and 7%, respectively.

In the case of `Cl.N#Cc1ccc2c(c1)CCN(CCC1CCC(NC(=O)/C=C/c3cccc4ccccc34)CC1)CC2` (stereo not given), the values for the Inhibition in assay [1], in assay [2] and in assay [3] were 96%, 12% and 16%, respectively.

As to `CCN(CCCN1CCCCC1)c1cc(C)nc(Nc2ccc3c(c2)CCC3)n1.O=C(O)C(F)(F)F`, the Inhibition in assay [1] came out at 100%; in assay [2], 93%; in assay [3] it was 32%.

As to `Cc1cc(OCCCN2CCC(NS(=O)(=O)c3cccc(Br)c3)C2)c2ccccc2n1` (stereo not given), the Inhibition in assay [1] came to 86%; in assay [2] it was 40%; in assay [3], 13%.

For the molecule `CCCN1CCN(Cc2ccc(-c3ccc(-c4nc5ccccc5[nH]4)s3)cc2)CC1`, the Inhibition was found to be 100% in assay [1], 93% in assay [2] and 29% in assay [3].

With `O=S(=O)(Nc1cccc(CCN2CCC(N3CCCCC3)CC2)c1)c1cccc2cccnc12`, the Inhibition is 98% in assay [1], 17% in assay [2] and 0% in assay [3].

Take `O=c1c2ccc(F)cc2sn1-c1ccc(Cl)cc1`: the Inhibition in assay [1] amounted to 98%; in assay [2] it was 11%; in assay [3] it was 8%.

As to `CN1CCC(C(=O)Nc2cccc(-c3ccc(-c4nc5cc(F)ccc5[nH]4)cc3)c2)CC1`, the Inhibition in assay [1] is 100%; in assay [2], 51%; in assay [3], 12%.

Turning to `Cl.Clc1cc(Br)ccc1-c1ccc(CNCC2CCNCC2)o1`, the Inhibition in assay [1] is on record as 96%; in assay [2] it was 39%; in assay [3] it was 100%.

As for `CCOC(=O)N(C)/N=C/[C@H](CCc1ccccc1)NC(=O)[C@H](CC(C)C)NC(=O)c1cc2cccc(OC)c2o1`, the Inhibition in assay [1] is on record as 86%; in assay [2], 70%; in assay [3], 2%.

For `CN(C)CCCN1C(=O)c2[nH]nc(-c3ccc(Cl)cc3O)c2C1c1ccc(Cl)cc1` (stereo not given), the values for the Inhibition in assay [1], in assay [2] and in assay [3] were 99%, 15% and 57%, respectively.

With `O=C(/C=C/c1ccc(F)c(Br)c1)NCCCCCN1CCC(c2c[nH]c3ccccc23)CC1`, the Inhibition in assay [1] was 92%; in assay [2], 10%; in assay [3], 39%.

Turning to `COCCN1CCC(CNCC(C)(C)c2nc(-c3ccc(Cl)c(O)c3)c(-c3ccncc3)[nH]2)CC1.Cl`, the Inhibition stood at 100% in assay [1], 2% in assay [2] and 0% in assay [3].

As for `Cc1[nH]c(C)c(-c2ccc(OCc3cccc(C(F)(F)F)c3)nc2)c(=O)c1Br`, the Inhibition was 99% in assay [1], 97% in assay [2] and 37% in assay [3].

For `Cc1cccc2nc(-c3cccc(-c4ccc(NC(=O)C(C)CN5CCN(C)CC5)cc4)c3)[nH]c12` (stereo not given), the Inhibition worked out at 99% in assay [1], 100% in assay [2] and 7% in assay [3].

For `O=C(NCC1CN(Cc2ccc(N3CCCC3)o2)CCCO1)c1ccc2c(c1)OCO2.O=CO` (stereo not given), the figures for the Inhibition in assay [1], in assay [2] and in assay [3] were 83%, 70% and 0%, respectively.

With `Cc1ccc(NC(=O)NC2CCN(c3ccnc4ccccc34)C2)cc1.O=C(O)C(F)(F)F` (stereo not given), the Inhibition in assay [1] stood at 99%; in assay [2], 48%; in assay [3], 7%.

As to `CCCCCOc1ccc(C(O)C(CN2CCCCC2)c2ccccc2)cc1.Cl` (stereo not given), the Inhibition in assay [1] was found to be 98%; in assay [2], 95%; in assay [3], 11%.

As for `COc1cc(Nc2nccc(N3CCC(NS(=O)(=O)c4ccc(NC(C)=O)cc4)CC3)n2)cc(OC)c1OC`, the Inhibition in assay [1] is reported as 91%; in assay [2], 42%; in assay [3] it was 0%.

Consider `Cc1cc(-c2cccc(CNC3CCN(C)CC3)c2)ccc1S(=O)(=O)NC1CCC1.O=C(O)C(F)(F)F`, for which the Inhibition in assay [1] was found to be 100%; in assay [2], 96%; in assay [3] it was 33%.

On to `CCc1cc2c(Sc3nc4ccccc4[nH]3)ncnc2s1`, for which the Inhibition is 97% in assay [1], 98% in assay [2] and 6% in assay [3].

As for `CSC1=NC(=Nc2c(C)cccc2C)C2(CCCCC2)N1c1ccccc1Cl`, the Inhibition in assay [1] was found to be 95%; in assay [2], 57%; in assay [3] it was 22%.

Take `Cc1c(Cl)ccc2sc(N3CCN(C(=O)c4ccc([N+](=O)[O-])o4)CC3)nc12`: the figures for the Inhibition in assay [1], in assay [2] and in assay [3] were 96%, 93% and 0%, respectively.

With `FC(F)(F)c1ccc2[nH]c(-c3ccc(-c4cccc(CNCC5CCCO5)c4)s3)nc2c1.O=C(O)C(F)(F)F` (stereo not given), the Inhibition in assay [1] is given as 99%; in assay [2], 99%; in assay [3], 37%.

Consider `CCN1CCC(N(Cc2ccc(-c3ccc(C(F)(F)F)cc3)cc2)C(=O)Cn2c(CCc3cccc(F)c3F)cc(=O)c3c2CCC3)CC1.O=C(O)C(O)C(O)C(=O)O`, for which the Inhibition in assay [1] worked out at 89%; in assay [2], 85%; in assay [3], 49%.

As for `O=C(O)C(F)(F)F.O=S(=O)(/C=C/c1ccccc1)N(Cc1ccc(-c2ccc(CNCCc3ccccn3)cc2)cc1)CC1CCCCN1` (stereo not given), the Inhibition in assay [1] is reported as 100%; in assay [2], 97%; in assay [3], 46%.

Consider `CN1CCCN(Cc2ccc(-c3ccc(NC(=O)c4ccc(Cl)cc4)cc3)cc2)CC1.O=C(O)C(F)(F)F`, for which the Inhibition came out at 96% in assay [1], 67% in assay [2] and 58% in assay [3].
